“And” between values parts separate entries of the source, which are not always exact repeats. Identical values can stand only once. Records with an inconclusive call do not appear. The source made the active and inactive calls. Unless noted, calls come from the whole dose curve; as a rule, active = well fitted curve in the direction sought with a large enough effect; inconclusive = small, poorly fitted or top-dose-only effect, or another doubt; inactive = no such curve, though single readings can be large; an effect the other way counts as inactive or inconclusive.
Legend:
[1] = test system: Zika virus NS2B-NS3 protease; experiment: Primary screen GU AMC qHTS for Zika virus inhibitors (AID 1347154); note: nearly all actives have a fitted effect of over 70% in size; note: potency is the fitted concentration of half-maximal effect
In short: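 Unlinked Zika NS2B hydrophilic domain/NS3 protease domain noncovalent complex (25 nM final) in 10 mM Tris-HCl pH 8.0, 0.01% Tween 20, with AMC peptide substrate. Fluorescence (ex 340, em 450 nm) change over 15 min, room temperature; percent inhibition fitted to 4-parameter Hill equation.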

[2] = target: Cytochrome P450 1A2 (Homo sapiens) (UniProt P05177); experiment: p450-cyp1a2 (AID 410; calls by dose curve; note: potency is the fitted concentration of half-maximal effect)
Sequence of Cytochrome P450 1A2 (Homo sapiens) (P05177 whole entry, looked up): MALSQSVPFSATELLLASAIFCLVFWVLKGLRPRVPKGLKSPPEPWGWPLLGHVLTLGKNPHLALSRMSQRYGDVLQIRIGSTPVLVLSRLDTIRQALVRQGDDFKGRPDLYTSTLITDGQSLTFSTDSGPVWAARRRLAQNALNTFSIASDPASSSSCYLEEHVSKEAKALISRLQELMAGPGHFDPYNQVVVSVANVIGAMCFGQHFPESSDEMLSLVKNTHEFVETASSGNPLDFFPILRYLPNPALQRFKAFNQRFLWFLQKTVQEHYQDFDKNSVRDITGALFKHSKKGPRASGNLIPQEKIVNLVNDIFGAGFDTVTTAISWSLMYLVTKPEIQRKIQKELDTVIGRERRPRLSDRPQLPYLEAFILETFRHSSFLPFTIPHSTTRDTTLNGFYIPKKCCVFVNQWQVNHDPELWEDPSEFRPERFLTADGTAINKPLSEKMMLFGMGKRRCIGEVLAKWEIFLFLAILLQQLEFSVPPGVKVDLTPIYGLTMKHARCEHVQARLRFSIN
In short: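 20nM CYP1A2 with 100uM Luciferin-ME (at Km) in 100mM KPO4; compound preincubated 10 min, NADPH regeneration added, 60 min at room temperature. Luciferin quantified by luminescence after detection reagent; normalized to 57 uM furafylline.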

[3] = target: Glucocorticoid receptor (Homo sapiens) (UniProt P04150); experiment: GR-GFP Redistribution (AID 450;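 active = compounds whose dose series gives a full or clear partial fitted curve of increased nuclear translocation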; note: potency is the fitted concentration of half-maximal effect); details: U2OS GR-GFP nuclear translocation, laser cytometry, 2 h
Sequence of Glucocorticoid receptor (Homo sapiens) (P04150 whole entry, looked up, the tested form may be a part): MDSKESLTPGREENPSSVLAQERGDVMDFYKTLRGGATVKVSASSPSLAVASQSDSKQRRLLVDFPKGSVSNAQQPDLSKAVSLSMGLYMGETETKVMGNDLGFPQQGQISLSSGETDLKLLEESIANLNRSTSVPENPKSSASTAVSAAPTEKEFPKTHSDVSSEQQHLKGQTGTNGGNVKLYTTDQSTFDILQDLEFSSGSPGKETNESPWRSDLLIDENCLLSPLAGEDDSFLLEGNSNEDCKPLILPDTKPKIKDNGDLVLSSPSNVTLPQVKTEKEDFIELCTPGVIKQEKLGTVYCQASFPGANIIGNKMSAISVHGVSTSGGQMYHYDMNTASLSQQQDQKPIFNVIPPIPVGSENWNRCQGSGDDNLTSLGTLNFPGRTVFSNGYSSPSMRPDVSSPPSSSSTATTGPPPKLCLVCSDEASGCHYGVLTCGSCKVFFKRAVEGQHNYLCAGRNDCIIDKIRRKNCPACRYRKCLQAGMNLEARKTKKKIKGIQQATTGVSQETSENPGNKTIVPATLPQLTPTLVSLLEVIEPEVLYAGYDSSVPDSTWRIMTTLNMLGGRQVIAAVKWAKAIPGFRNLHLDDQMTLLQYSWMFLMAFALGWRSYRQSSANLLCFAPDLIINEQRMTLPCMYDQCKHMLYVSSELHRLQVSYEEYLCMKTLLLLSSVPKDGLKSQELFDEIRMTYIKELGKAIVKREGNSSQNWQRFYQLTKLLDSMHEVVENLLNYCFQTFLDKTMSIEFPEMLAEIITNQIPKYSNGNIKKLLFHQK

[4] = target: Glucocorticoid receptor (Homo sapiens) (UniProt P04150); experiment: GR-EFC Redistribution (AID 451; calls by dose curve; note: potency is the fitted concentration of half-maximal effect); details: CHO-K1 GR-EFC translocation, beta-gal luminescence, 2 h
In short: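 CHO-K1 cells stably expressing nuclear-localized β-gal enzyme acceptor and GR fused C-terminally to the enzyme donor fragment; ligand-driven nuclear translocation restores β-gal by complementation. Compounds titrated up to 46 uM final, 2 h at 37 °C; luminescence read.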

[5] = target: Mitogen-activated protein kinase 10 (Mus musculus) (UniProt Q61831); experiment: JNK3 AlphaScreen Assay (AID 530; active = well fitted curve in either direction with a large enough effect, not every such curve was filed as active;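 note: kinase came from lysate of stimulated human HepG2 cells; signal reports phosphorylation of biotinylated GST-cJun 1-79 at Ser73 with 10 µM ATP; series mostly up to about 57 µM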)
In short: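 Inhibitors reduce antibody binding to phosphorylated biotin-cJun, lowering AlphaScreen luminescence. Lysates from HepG2 cells pre-activated by IL-1beta plus TNF-alpha supplied JNK3; compounds were titrated.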

[6] = target: 3',5'-cyclic-AMP phosphodiesterase 4B (Homo sapiens) (UniProt Q07343); experiment: qHTS Assay for Inhibitors of PDE-IV (AID 607; active = well fitted activation curve with a large enough effect in the main read-out, with a control signal flat, not every such curve was filed as active)
Sequence of 3',5'-cyclic-AMP phosphodiesterase 4B (Homo sapiens) (Q07343 whole entry, looked up): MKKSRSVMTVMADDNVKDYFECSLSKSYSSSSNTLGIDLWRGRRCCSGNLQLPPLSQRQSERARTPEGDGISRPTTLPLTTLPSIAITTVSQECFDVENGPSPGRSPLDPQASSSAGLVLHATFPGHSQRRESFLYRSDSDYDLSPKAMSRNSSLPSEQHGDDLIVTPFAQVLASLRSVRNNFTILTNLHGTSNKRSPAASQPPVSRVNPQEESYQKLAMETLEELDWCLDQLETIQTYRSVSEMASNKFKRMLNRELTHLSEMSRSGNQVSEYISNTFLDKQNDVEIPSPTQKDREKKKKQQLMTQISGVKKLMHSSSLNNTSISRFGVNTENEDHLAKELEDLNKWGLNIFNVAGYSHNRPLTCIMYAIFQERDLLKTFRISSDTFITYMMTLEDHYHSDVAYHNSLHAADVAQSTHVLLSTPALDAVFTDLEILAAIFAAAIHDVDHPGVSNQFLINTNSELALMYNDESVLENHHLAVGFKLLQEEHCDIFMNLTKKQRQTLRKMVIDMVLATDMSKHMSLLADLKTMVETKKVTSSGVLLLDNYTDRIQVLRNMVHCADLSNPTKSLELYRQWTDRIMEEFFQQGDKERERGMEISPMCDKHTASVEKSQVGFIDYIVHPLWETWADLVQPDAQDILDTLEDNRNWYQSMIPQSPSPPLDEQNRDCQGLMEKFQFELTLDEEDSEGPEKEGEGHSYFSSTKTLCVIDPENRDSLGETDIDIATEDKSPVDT
In short: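 The readout is membrane depolarisation from a cAMP-sensing CNG channel, detected with a potential dye at ex 535/em 590. Cells were HEK293-derived (endogenous PDE-IV) at 1000 cells/well, titrated up to 22.9 uM final.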

[7] = target: Cytochrome P450 2C9 (Homo sapiens) (UniProt P11712); experiment: qHTS Assay for Inhibitors and Substrates of Cytochrome P450 2C9 (AID 883); note: potency is the fitted concentration of half-maximal effect; nearly all actives have a fitted effect of over 60% in size
Sequence of Cytochrome P450 2C9 (Homo sapiens) (P11712 whole entry, looked up): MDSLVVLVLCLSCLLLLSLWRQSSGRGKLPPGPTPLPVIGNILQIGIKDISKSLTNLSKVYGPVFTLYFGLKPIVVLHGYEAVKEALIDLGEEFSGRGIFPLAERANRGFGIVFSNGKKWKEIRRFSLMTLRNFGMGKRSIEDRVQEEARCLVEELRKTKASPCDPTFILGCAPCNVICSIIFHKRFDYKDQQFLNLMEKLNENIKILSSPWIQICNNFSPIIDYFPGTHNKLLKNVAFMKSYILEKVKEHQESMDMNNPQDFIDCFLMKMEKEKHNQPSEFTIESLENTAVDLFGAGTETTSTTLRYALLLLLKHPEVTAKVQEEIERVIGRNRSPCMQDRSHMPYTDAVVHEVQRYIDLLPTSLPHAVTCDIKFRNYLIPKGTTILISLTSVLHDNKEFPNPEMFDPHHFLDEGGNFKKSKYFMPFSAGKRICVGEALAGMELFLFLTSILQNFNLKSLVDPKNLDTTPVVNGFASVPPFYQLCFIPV
In short: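 Human CYP2C9 (10nM) hydroxylated Luciferin-H (100uM, at its KM) to luciferin in 25mM KPO4. Compound was preincubated 10 min at 37C, then NADPH regeneration started a 60 min reaction at 37C. Luminescence was read after detection reagent, normalized to 57uM sulphaphenazole.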

[8] = target: Cytochrome P450 3A4 (Homo sapiens) (UniProt P08684); experiment: qHTS Assay for Activators of Cytochrome P450 3A4 (AID 885); note: nearly all actives have a fitted effect of over 65% in size
Sequence of Cytochrome P450 3A4 (Homo sapiens) (P08684 whole entry, looked up): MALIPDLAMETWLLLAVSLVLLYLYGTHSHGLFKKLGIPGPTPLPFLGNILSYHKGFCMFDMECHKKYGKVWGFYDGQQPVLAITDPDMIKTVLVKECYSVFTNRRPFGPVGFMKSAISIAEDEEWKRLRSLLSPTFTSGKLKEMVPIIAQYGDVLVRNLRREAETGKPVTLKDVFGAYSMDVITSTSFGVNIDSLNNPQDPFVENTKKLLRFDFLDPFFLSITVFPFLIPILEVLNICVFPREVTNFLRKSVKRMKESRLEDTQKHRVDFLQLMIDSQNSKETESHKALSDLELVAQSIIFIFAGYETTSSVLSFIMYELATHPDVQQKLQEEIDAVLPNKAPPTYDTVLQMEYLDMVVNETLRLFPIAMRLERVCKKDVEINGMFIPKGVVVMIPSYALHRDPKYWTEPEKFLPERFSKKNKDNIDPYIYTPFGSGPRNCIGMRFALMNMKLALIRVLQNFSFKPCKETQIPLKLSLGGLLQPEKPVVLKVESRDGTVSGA
In short: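 Steps: enzyme/substrate mix dispensed; compound added, 10 min RT; NADPH regeneration solution added, 60 min RT; luciferin detection buffer stops reaction; 20 min later luminescence measured.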

[9] = target: Ubiquitin carboxyl-terminal hydrolase 1 (Homo sapiens) (UniProt O94782); experiment: Inhibitors of USP1/UAF1: Pilot qHTS (AID 504865);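 note: rhodamine fluorescence freed from ubiquitin-rhodamine substrate followed over time; top concentration of the series differs between compounds; nearly all actives have a fitted effect of over 35% in size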
Sequence of Ubiquitin carboxyl-terminal hydrolase 1 (Homo sapiens) (O94782 whole entry, looked up): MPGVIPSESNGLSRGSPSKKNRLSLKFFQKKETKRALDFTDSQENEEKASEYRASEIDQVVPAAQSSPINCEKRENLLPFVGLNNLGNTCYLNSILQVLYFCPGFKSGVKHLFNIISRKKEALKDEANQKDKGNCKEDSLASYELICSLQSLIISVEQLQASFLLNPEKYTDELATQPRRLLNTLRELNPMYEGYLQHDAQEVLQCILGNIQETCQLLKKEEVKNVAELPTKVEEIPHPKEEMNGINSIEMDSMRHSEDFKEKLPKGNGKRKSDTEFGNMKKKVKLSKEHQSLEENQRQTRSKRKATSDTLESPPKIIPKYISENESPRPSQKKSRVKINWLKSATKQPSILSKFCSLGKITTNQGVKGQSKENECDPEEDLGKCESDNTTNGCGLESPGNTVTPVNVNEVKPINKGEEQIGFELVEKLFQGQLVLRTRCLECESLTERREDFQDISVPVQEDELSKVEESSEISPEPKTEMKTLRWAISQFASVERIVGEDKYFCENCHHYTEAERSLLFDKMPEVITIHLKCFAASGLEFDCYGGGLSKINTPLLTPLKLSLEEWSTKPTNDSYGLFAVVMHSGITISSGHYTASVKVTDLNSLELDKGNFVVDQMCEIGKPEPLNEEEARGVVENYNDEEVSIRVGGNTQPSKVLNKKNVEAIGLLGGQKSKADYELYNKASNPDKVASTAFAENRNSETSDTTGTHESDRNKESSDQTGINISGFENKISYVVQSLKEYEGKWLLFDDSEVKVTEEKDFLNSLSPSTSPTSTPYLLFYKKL
In short: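 Deubiquitinase activity followed as kinetic rhodamine fluorescence release from 150 nM Ub-Rho. 1 nM USP1/UAF1 with compound, after 15 min room-temperature preincubation, in HEPES pH 7.8 buffer containing TCEP, EDTA, BSA and Tween-20.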

Furin (Homo sapiens) = Furin (Homo sapiens) (UniProt P09958); experiment: Furin counterscreen qHTS for Zika virus inhibitors (AID 1347149); note: nearly all actives have a fitted effect of over 70% in size; note: potency is the fitted concentration of half-maximal effect
Sequence of Furin (Homo sapiens) (P09958 whole entry, looked up): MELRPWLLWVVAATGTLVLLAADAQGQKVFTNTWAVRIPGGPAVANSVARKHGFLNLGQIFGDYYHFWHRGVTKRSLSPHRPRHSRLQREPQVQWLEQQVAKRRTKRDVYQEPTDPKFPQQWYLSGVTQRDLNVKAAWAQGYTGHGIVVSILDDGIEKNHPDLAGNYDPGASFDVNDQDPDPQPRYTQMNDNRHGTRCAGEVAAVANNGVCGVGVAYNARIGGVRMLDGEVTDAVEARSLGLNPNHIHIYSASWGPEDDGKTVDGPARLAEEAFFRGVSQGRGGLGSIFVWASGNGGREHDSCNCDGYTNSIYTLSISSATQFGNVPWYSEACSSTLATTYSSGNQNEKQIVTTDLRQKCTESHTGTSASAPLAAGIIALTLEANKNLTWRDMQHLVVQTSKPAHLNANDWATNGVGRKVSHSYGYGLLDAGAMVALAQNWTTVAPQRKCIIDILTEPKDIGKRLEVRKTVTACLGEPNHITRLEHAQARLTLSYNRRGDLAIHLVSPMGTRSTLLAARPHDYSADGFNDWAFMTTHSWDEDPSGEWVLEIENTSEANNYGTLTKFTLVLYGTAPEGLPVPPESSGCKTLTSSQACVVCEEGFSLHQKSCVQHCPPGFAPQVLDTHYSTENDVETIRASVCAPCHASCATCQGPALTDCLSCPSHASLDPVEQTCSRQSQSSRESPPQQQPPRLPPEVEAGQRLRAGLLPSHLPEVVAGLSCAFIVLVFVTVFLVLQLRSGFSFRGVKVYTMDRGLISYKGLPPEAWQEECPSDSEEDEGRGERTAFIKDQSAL
In short: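 Fluorogenic cleavage of BOC-RVRR-AMC (2 microM final, Km ~15 µM) was monitored (ex 340, em 450 nm) at 37C after 15 min RT preincubation of 5 nM furin with compounds in HEPES pH 7.0 buffer with CaCl2 and Triton X-100. Percent inhibition was fitted to a 4-parameter Hill curve.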

[10] = test system: Zika virus NS2B-NS3 protease (linked construct); experiment: Confirmatory screen NINDS AMC qHTS for Zika virus inhibitors (AID 1347152); note: potency is the fitted concentration of half-maximal effect; nearly all actives have a fitted effect of over 70% in size
In short: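 IC50s from 4-parameter Hill fits of percent inhibition, based on AMC fluorescence gain (340/450 nm) over 15 min with 10 microM Bz-Nle-KRR-AMC. Enzyme: 1 nM linked NS2B-NS3 in Tris-HCl pH 8.0; 15-min compound preincubation.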

[11] = test system: Zika virus NS2B-NS3 protease (unlinked complex); experiment: Confirmatory screen GU AMC qHTS for Zika virus inhibitors (AID 1347153); note: nearly all actives have a fitted effect of over 70% in size
In short: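 Fluorescence change (ex 340/em 450 nm) over 15 min, ~20% substrate conversion, normalized to no-inhibitor and no-enzyme controls, then Hill-fitted. Unlinked protease at 25 nM; AMC peptide 10 µM.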

[12] = Confirmatory screen NINDS Rhodamine qHTS for Zika virus inhibitors (AID 1347161);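 note: purified Zika NS2B-NS3 protease with linked NS2B cofactor domain and Rhodamine110 peptide substrate; series mostly up to about 110 µM; nearly all actives have a fitted effect of over 60% in size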
In short: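 In 10 mM Tris-HCl pH 8.0 containing 0.01% Tween 20, linked NS2B-NS3 protease (25 nM final) is exposed to test compounds for 15 min. Cleavage of 1.5 microM Rhodamine110 substrate is tracked by fluorescence over 15 min.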

[13] = HepG2 cells viability qHTS for Zika virus inhibitors (AID 1347168)
In short: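 Counter-screen for cytotoxicity of hits from NS2B-NS3 protease qHTS. Overnight-attached cells (2.5 x 10^5 cells/mL, DMEM/4% FBS) were dosed in titration, incubated 24 to 48 hours, then assayed by CellTiter Glo.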

[14] = test system: Zika virus NS2B-NS3 protease (unlinked); experiment: Optimization of GU AMC qHTS for Zika virus inhibitors: Unlinked NS2B-NS3 protease assay (AID 1347151); note: series mostly up to about 52 µM; nearly all actives have a fitted effect of over 80% in size
In short: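 Fluorescence gain (340/450 nm) over 15 min at room temperature, ~20% conversion, gave percent inhibition fitted to a 4-parameter Hill equation; enzyme was unlinked NS2B-NS3 (25 nM final), pH 8.0 Tris buffer.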

[15] = Primary qHTS for small molecule stabilizers of the endoplasmic reticulum resident proteome: Secreted ER Calcium Modulated Protein (SERCaMP) assay (AID 1508630)
In short: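 GLuc-SERCaMP-expressing SH-SY5Y cells, pretreated 16 h with compound, are challenged with thapsigargin to empty ER calcium stores; after 4 h, coelenterazine is added directly to the medium and luminescence is imaged.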

Measured: Potency

C(=C\c1ccccc1)/CN1CCN(CCOC(c2ccccc2)c2ccccc2)CC1
inactive: [1]

C=CCN1CCC2(C)c3cc(O)ccc3CC1[C@@H]2C (some centres undefined)
inactive: [1]

Clc1cncc(N2CCNCC2)n1
inactive: [3] > 46 µM | [4] > 46 µM | [5] | [6] | [8] | [9] | [11] | [12] | [13]
active: [2] 2 µM | [7] 2 µM | Furin (Homo sapiens) 24.1 µM and 10.8 µM | [10] 24.1 µM and 8.57 µM | [1] 15 µM

Oc1ccc2c3c1O[C@H]1c4oc5ccccc5c4C[C@@]4(O)C(C2)N(CC2CC2)CC[C@]314
inactive: [1]

CC1OC(O[C@H]2C[C@@H](O)[C@]3(CO)[C@H]4[C@H](O)C[C@]5(C)[C@@H](C6=CC(=O)OC6)CC[C@]5(O)[C@@H]4CC[C@]3(O)C2)C(O)C(O)C1O (some centres undefined)
inactive: Furin (Homo sapiens) | [14]

C[C@H]1O[C@@H](O[C@H]2[C@@H](O)C[C@H](O[C@H]3[C@@H](O)C[C@H](O[C@H]4CC[C@]5(C)C6CC[C@]7(C)[C@@H](C8=CC(=O)OC8)CC[C@]7(O)C6CC[C@@H]5C4)O[C@@H]3C)O[C@@H]2C)C[C@H](O)[C@@H]1O (some centres undefined)
inactive: Furin (Homo sapiens) | [14] | [1] | [13] | [15]

Reference: PubChem BioAssay (NCATS)
